Rows were chosen to be rich in hits. Some 21% of all compounds tested hit in one or more screens of this group.
HCV inh: HCV inhibition. Huh7.5.1 HCVcc-Cre infection, luciferase reporter, 44 h. 3.4% of 340,000 active. Potency, µM (doses to about 41.8 µM), inactives show at the top dose activity change, negative = inhibition, most hits filed as inhibitors; also: potency is read from the fitted curve at half-maximal effect; % is scaled to controls: 0 for no effect and ±100 for the full control effect
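1,000 cells/well; 4 h culture; + compound; + HCVcc-Cre (~0.5 moi); 44 h; luciferase substrate, RT 15 min; read 15 sec.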
Pf growth 48h: inhibits P. falciparum growth in the first generation, 48 h; P. falciparum luciferase growth in erythrocytes, 48 h; 5.9% of 310,000 active; Potency, µM (series often up to 28.7 µM), for inactives: at the highest dose activity change, negative = inhibition, actives largely listed as inhibitors; also: potency is read from the fitted curve at half-maximal effect; % is scaled to controls: 0 for no effect and ±100 for the full control effect
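Compounds are pin-transferred into medium, infected erythrocytes (2% hematocrit, 0.1% parasitemia final) are added, and plates sit one parasite generation at 37 C in 5% CO2. Detection reagent is then added and luminescence measured.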
HCMV antiviral: human cytomegalovirus inhibition | AID 1259415 | 4.5% of 410,000 active | activity change, negative = inhibition, % at 57.5 µM | HFF cells, HCMV-luciferase reporter, 72 h; hits give low values; in the data active = activity change below about -60%; inconclusive = no clear call, values can overlap the other calls; inactive = above about -39%; also: % is scaled to controls: 0 for no effect and ±100 for the full control effect
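After 16 h attachment at 37C, HFF cells received test compound and HCMV-luciferase (1 PFU/cell); reporter luminescence read 72 h later, data normalized against buffer-only and known inhibitor Salinomycin.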
Pf growth 96h: P. falciparum growth inhibition at 96 hour, primary screen for plastid delayed-death inhibitors; 6.9% of 320,000 active; AID 504834; P. falciparum luciferase reporter growth, 96 h; Potency, µM (series often up to 28.7 µM), for the others: at the top dose activity change, negative = inhibition, hits mostly inhibitors; also: potency is read from the fitted curve at half-maximal effect; % is scaled to controls: 0 for no effect and ±100 for the full control effect
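Infected RBCs, 2% Hct / 0.05% parasitemia final; luciferase-reporter P. falciparum; cpd 96 h, 37 C, 5% CO2; luciferase detection reagent; luminescence.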
Shiga toxin inh: blocks Shiga toxin action in Vero cells; Vero cells, Shiga toxin protein synthesis inhibition reporter; inhibition, % at 38.7 µM; 9.2% of 290,000 active; AID 2315; in the data active = inhibition mostly above about 28%, no sharp cut-off; inactive = mostly below about 43%; also: 0% is about no effect
Cycloheximide cs: affects cycloheximide protein synthesis inhibition readout, counter-screen | max response, % | 12% of 300,000 active | AID 2314 | cell reporter, cycloheximide protein synthesis inhibition counterscreen; in the data active = max response mostly above about 13%, no sharp cut-off; inactive = mostly below about 14%; also: read at 38.3 µM for the half of the compounds with a filed dose; 0% is about no effect
* marks the source's active call; other numbers are inactive results; ? = inconclusive; · = no result shown; + = active, no number; [ ] = remark or other dose. Unless noted, calls follow the shape of the dose curve; as a rule, active = well fitted inhibition curve with a large enough effect; inconclusive = small, poorly fitted or top-dose-only effect, or another doubt; inactive = no such curve, though single readings can be large or run the other way.

SMILES	HCV inh	Pf growth 48h	HCMV antiviral	Pf growth 96h	Shiga toxin inh	Cycloheximide cs
COc1cccc(CN2CC34CC(c5ccc(C(C)=O)cc5)C(CC3S2(=O)=O)O4)c1 (stereo not drawn)	·	·	·	·	-7	-4
O=C(O)c1cccnc1Nc1ccc(Cl)cc1	5%	11%	-72*	?	101*	27*
CC(C)Cn1c(-c2cc([N+](=O)[O-])ccc2Cl)nc2c1c(=O)[nH]c(=O)n2Cc1ccccc1	?	5.2µM*	-2	2.6µM*	-1	4
CCOC(=O)c1cn(CC)c2cc3c(cc2c1=O)OCO3	8%	7%	8	?	·	·
Cc1ccccc1NC(=O)CSc1nc(-c2ccco2)nc2cc(=O)[nH]n12	·	·	-11	·	·	·
CCOC(=O)c1cn(CC)c2cc(N3CCSCC3)c(F)cc2c1=O	-21%	0.93µM*	22	-2%	2	-5
COc1ccc(-n2cc(CNC3CCC(O)CC3)c(-c3cccc(F)c3)n2)cc1 (stereo not drawn)	-9%	?	-27	?	13	2
Cc1c(C)n2c(SCC(=O)Nc3cccc4ccccc34)nnc2[nH]c1=O	1%	12µM*	-35	?	·	·
Cc1ccccc1OCCn1c(=S)[nH]c2c(N)ncnc21	18%	·	-80*	10%	1	-2
Cc1ccc(CN2CCN(CC(=O)N/N=C/c3ccccc3F)CC2)cc1	3%	113%	-29	167%	118*	37*
O=c1[nH]c2ccccc2nc1/C=C/c1ccccc1	-16%	61%	29	-1%	59*	45*
Cc1ccc(/C=N/N=C/c2ccc(C)s2)s1	?	335%	86	369%	+	71*
COc1ccc(NC(=O)CSc2oc(-c3ccco3)nc2S(=O)(=O)c2ccccc2)c(OC)c1	·	·	1	·	·	·
O=C(OCC#CCSc1nc2ccccc2s1)c1ccco1	·	25%	51	58%	69	37*
Cc1ccc(-n2[nH]c(C)c(C=Nc3ccc(S(=O)(=O)Nc4nccs4)cc3)c2=O)cc1	7%	1%	·	25%	-9	-1
CCN(CC)C(=O)Cn1c(C)c(/C=C/c2cc[n+](C)cc2)c2ccccc21	12%	1.7µM*	-3	?	-12	2
COc1ccc(N2CC3=C(C2=O)C(c2ccc(O)c(OC)c2)NC(=O)N3C)cc1 (stereo not drawn)	·	·	-5	·	·	·
O=C(O)/C=C/c1coc2ccc(F)cc2c1=O	7%	0%	-29	55%	+	23*
CCOc1ccccc1Nc1nnc(SCC(=O)N2CCCC2)s1	25µM*	0%	141	?	1	0
COc1ccc(-c2cc3nc(C)cc(-c4ccc(OC)cc4)n3n2)cc1	10µM*	?	20	?	·	4
COC(=O)c1c(-c2ccc(Br)cc2)csc1NC(=O)Cc1ccc(OC)c(OC)c1	?	?	?	·	-22	-3
Cc1cc(C(=O)COC(=O)c2ccc(Cl)c(S(N)(=O)=O)c2)c(C)n1C1CC1	?	80%	-12	-2%	·	·
O=c1cccc2c1c1cc[nH]c3ccc(=O)n2c31	?	?	-70*	?	·	·
CCc1nc(SC)ncc1C(=O)N1CCN(c2cc(C)ccc2C)CC1	·	·	5	·	·	·
O=C(Nc1cccc(C(=O)N2CCOCC2)c1)c1ccccc1Cl	20%	12%	?	?	9	10
SMILES	HCV inh	Pf growth 48h	HCMV antiviral	Pf growth 96h	Shiga toxin inh	Cycloheximide cs
O=C(NNC(=S)Nc1ccc(Cl)c(Cl)c1)c1cccc([N+](=O)[O-])c1	-15%	3%	10	25%	10	2
Nc1ncnc2c1ncn2[C@@H]1O[C@H](COP(=O)(O)O)[C@@H](O)[C@H]1O	0.56µM*	-1%	45	?	-5	1
CC1(C)C(c2ccccc2)=NC(c2ccc(Br)cc2)N1O (stereo not drawn)	14%	15%	-19	?	15	1
OCc1cccc(Cl)c1Cl	·	·	·	·	10	-5
CC1CCCN(C2(O)C(=O)Nc3ccc(Cl)cc32)C1 (stereo not drawn)	-8%	-4%	?	?	10	1
O=C(COc1ccc(Br)cc1)N1CCc2ccccc21	0%	36%	14	59%	111*	27*
NS(=O)(=O)c1ccc(NC(=O)/C=C/c2ccc3c(c2)OCO3)cc1	?	21%	-23	31%	18	5
Cc1nn(C)c2c1c(-c1ccccc1)cc(=O)n2Cc1ccccc1Cl	·	·	-17	·	·	·
COc1ccc(C2=C(Nc3ccccc3)c3ccccc3C2=O)cc1	-9%	1µM*	35	-93%	5	8
NC(=O)C1=C[C@@H](c2ccc(Br)cc2)C[C@@H](OCc2ccc(CO)cc2)O1	-28%	31%	-11	51%	-4	1
Cn1ccc2c(OCC(=O)Nc3ccc(OC(F)(F)F)cc3)cccc2c1=O	·	·	21	·	·	·
Cc1nnc2sc(SCc3ccccc3Cl)nn2c1=O	4%	?	-12	?	26	3
O=C(Nc1ccccc1)C1=C[C@H](c2ccc3c(c2)OCO3)C[C@H](OCc2ccc(CO)cc2)O1	?	?	11	38%	104*	73*
O=C(NC(=S)Nc1ccc(Br)cc1)C1CCC1	-10%	10%	-16	?	102*	47*
C/C(=N\NC(=O)c1cc(-c2cccc(OC(C)C)c2)nc2ccccc12)c1cccnc1	-10%	?	14	13µM*	32	32
O=C(CS(=O)(=O)c1ccc(F)cc1)Nc1nnc(-c2cccs2)o1	-1%[8.37 µM]	1%	-21	-1%	·	·
O=C(NNC(=O)C1CC1c1ccccc1)Nc1ccccc1 (stereo not drawn)	9%	-10%	-36	42%	-5	3
Cn1c(SCC(=O)c2ccccc2)nnc1-c1ccccn1	1%	59%	42	40%	113*	53*
C/C(N)=C(/C#N)C(=O)CSc1nc2cc(Cl)ccc2c(=O)n1Cc1ccco1	14µM*	0%	?	0%	6	9
CN(C)S(=O)(=O)c1ccc(NC(=O)N2CCN(c3ccccc3Cl)CC2)cc1	4%	13µM*	-37	?	15	-3
Cc1ccc2oc(C(=O)NCC3CCOCC3)c(C)c2c1	1%	29%	72	10µM*	59*	21

Screening data deposited in PubChem BioAssay by National Center for Advancing Translational Sciences (NCATS).
